PK Bst: Pyruvate Kinase; purified pyruvate kinase, luminescence ATP production; ribose 5-phosphate activator present at AC10; Potency, µM; hit rate 1.2% among 51,000; AID 361, 2006; in the data active = potency below about 11 µM; inconclusive = mostly about 12 µM to 25 µM;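 the screen sought inhibitors and activators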
GBA activity: Glucocerebrosidase; purified enzyme, resorufin glucoside fluorescence (screen aimed at inhibitors), 20 min; Potency, µM; hit rate 1.1% among 48,000; AID 360, 2006; in the data active = potency below about 15 µM; inconclusive = mostly about 16 µM to 33 µM;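 note: the screen sought inhibitors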
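Normal human glucocerebrosidase (0.2 nM final) was assayed with resorufin β-D-glucopyranoside (30 uM final) in 50mM citric acid/KH2PO4, 10mM sodium taurocholate, 0.01% tween-20, pH 5.9. Compounds were titrated; fluorescence (Ex 548, Em 600) read after 20 min at RT.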
Luciferase inh: qHTS Assay for Inhibitors of Firefly Luciferase; Luciferin 4-monooxygenase (Photinus pyralis), P08659; purified firefly luciferase, luminescence, 8 min; hit rate 2.2% among 72,000; Potency, µM (highest dose often 57.1 µM), actives largely listed as inhibitors; active = well fitted inhibition curve with a large enough effect; inconclusive = small, poorly fitted or top-dose-only effect; note: nearly all actives have a fitted effect of over 40% in size
Target sequence (P08659 whole entry, looked up): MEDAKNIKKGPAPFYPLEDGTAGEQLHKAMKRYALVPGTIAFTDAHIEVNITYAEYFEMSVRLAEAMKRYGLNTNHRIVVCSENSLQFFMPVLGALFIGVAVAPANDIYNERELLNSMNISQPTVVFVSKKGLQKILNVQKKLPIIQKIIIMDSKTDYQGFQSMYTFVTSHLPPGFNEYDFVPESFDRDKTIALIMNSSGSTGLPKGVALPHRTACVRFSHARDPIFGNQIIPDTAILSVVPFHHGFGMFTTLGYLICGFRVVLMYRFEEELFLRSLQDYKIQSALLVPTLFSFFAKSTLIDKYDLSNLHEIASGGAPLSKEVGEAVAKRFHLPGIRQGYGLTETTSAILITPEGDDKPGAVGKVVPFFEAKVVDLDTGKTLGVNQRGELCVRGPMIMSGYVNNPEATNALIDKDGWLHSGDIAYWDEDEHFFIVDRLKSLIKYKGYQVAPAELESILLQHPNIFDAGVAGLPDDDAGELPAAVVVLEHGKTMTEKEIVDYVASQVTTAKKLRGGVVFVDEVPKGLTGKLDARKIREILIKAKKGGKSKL
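Luminescence read-out after 8 min at room temperature; enzyme reaction used luciferin plus 10 uM ATP (linear range) in imidazole buffer pH 7.2 with KCl, MgCl2, Tween 20 and BSA. Each sample was run as a titration.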
Hits are given with their value; . = inactive; ? = inconclusive; / = not tested or not shown; [ ] = another dose, or the depositor's remark. Only some compounds are listed: those with a hit (about 3.2% of all), similar ones and a draw of the others.

SMILES	PK Bst	GBA activity	Luciferase inh
Cn1c(NCc2ccccc2Cl)nc2ccccc21	/	/	13µM
COc1ccc(C(CNC(=O)COc2ccccc2C#N)N2CCOCC2)cc1 (stereo not drawn)	.	.	.
C=CCNc1ncnc2c1cnn2-c1cccc(C)c1	/	/	10µM
CCCc1cc(C(N)=O)c(NC(=O)c2cc(C)on2)s1	.	.	.
O=C(Nc1ccc2c(c1)OCO2)c1cccs1	/	.	?
Cn1c2ccccc2c2cnn(CC(=O)N3CCN(c4ncccn4)CC3)c(=O)c21	.	.	.
NNC(=O)Cc1cccnc1	/	/	.[11.4 µM]
CN(C)c1ccc(-c2nc(NCc3cccnc3)c3ccccc3n2)cc1	/	/	.[2.29 µM]
CCCn1c(NC(=O)c2ccc(C)cc2)nc2ccccc21	.	.	.
CN(C)CCNS(=O)(=O)c1ccc(Cl)cc1	.	.	.
Cc1cc(N2CCOCC2)nc2ccc(NC(=O)CCC(=O)N3CCCC(C)C3)cc12 (stereo not drawn)	/	1.2	25µM
CCCNC(=O)OC[C@@H]1O[C@H](CCON=C(C)C)C=C[C@@H]1Oc1ccc(OC)cc1	/	/	.[11.4 µM]
Cc1ccc(C(=O)Oc2ccc3c(c2)ncn3C)cc1	?	.	16µM
COCc1nnc(NC(=O)c2ccc(NC(=O)C(C)C)cc2)s1	.	0.538	.
C(CCc1nnc2c(n1)CCCC2)Cc1nnc2c(n1)CCCC2	/	/	.[11.4 µM]
COc1cc2ccc([C@H](C)NCC#N)cc2cc1OC	/	/	.[11.4 µM]
Cn1c(NCc2ccccc2O)nc2ccccc21	.	.	.
O=S(=O)(c1ccccc1)N1CCC[C@@]2(CCN(c3ncccn3)C2)C1	/	/	.[11.4 µM]
O=C(Nc1cccc(Cl)c1)Nc1ccc2c(c1)OCO2	/	.	16µM
O=C(Nc1ccc2c(c1)OCCO2)c1ccc2nccnc2c1	?	.	10µM
Cc1c(C(=O)O)c(O)cc2c1C(=O)c1c(O)c([C@@H]3O[C@H](CO)[C@@H](O)[C@H](O)[C@@H]3O)c(O)c(O)c1C2=O	/	/	.[11.4 µM]
COCC(=O)N1CCC2(CC1)CN(C(=O)Nc1ccc(OC)cc1)C2	/	/	.[11.4 µM]
COc1cccc(C(=O)Nc2c(F)c(F)c(F)c(F)c2F)c1	.	?	.
COc1cc(SC)ccc1C(=O)Nc1ccc2c(c1)OCCO2	/	/	1.3µM
CN(CCNC(=O)C1CC(=O)N(c2ccc(F)c(Cl)c2)C1)Cc1ccccc1 (stereo not drawn)	.	15	.
SMILES	PK Bst	GBA activity	Luciferase inh
COc1ccc(OC)c(-n2cnc3cc(C(=O)O)ccc32)c1	.	.	.
CC(C)c1cc(C(F)(F)F)n2nc(C(=O)Nc3ccc4c(c3)OCO4)cc2n1	/	.	20µM
CCOc1ccc(NC(=O)c2ccccc2CO)cc1	/	.	?
CCc1nnc(NC(=O)CSc2nnc(Cc3ccccc3)n2-c2ccccc2)s1	.	?	.
CN(C)c1ncc2nc(-c3cccs3)c(=O)n(-c3ccccc3)c2n1	/	/	.[11.4 µM]
O=C(Nc1ccncc1)c1cccc(F)c1	/	/	.
Cc1c(NC(=O)CN2C(=O)c3ccccc3S2(=O)=O)c(=O)n(-c2ccccc2)n1C	.	.	.
CCOc1ccc2c(c1)sc(=NC(=O)C1CC1)n2C	.	/	13µM
O=C(COc1ccccc1O)Nc1ccccc1Cl	/	.	.
COc1cccc(N=Cc2ccc(O)cc2O)c1	/	/	.
CCc1nnc(NC(=O)CSc2nnc(CNc3cccc(C)c3)n2-c2ccccc2)s1	.	11	.
CCOc1ccccc1C(=O)Nc1ccccc1C(N)=O	.	.	.
O=C(Nc1ccc(Cl)cc1)c1ccncc1	/	/	.
NC(=O)C1CCN(c2nc(-c3ccccc3)nc3ccccc23)CC1	/	.	.
CC(C)(C)n1ncc2c(=O)n(CC(=O)NCc3ccccc3Cl)cnc21	/	.	25.1µM
CCCCCC(=O)Nc1ccc(N2CCN(CC)CC2)c(Cl)c1	.	0.7	.
CS(=O)(=O)Nc1cccc(-c2cc(NCc3cccs3)ncn2)c1	/	/	.[2.29 µM]
CCCCC#Cc1nc(NC)c2ncn([C@@H]3O[C@@H](CO)[C@H](O)[C@H]3O)c2n1	/	/	.
c1ccc2sc(-c3ccc4c(c3)OCO4)nc2c1	/	/	1.6µM
CCn1c(C)csc1=NC(=O)c1ccccc1	.	.	.
Cn1cnc2cc(OC(=O)c3ccccc3)ccc21	.	.	16µM
CCC(=O)O[C@H](CC(=O)O)C[N+](C)(C)C	/	/	.
Nc1nc2nc3c(nc2c(=O)[nH]1)CN(c1ccc(C(=O)O)cc1)C3=O	/	/	.[11.4 µM]

High-throughput results (PubChem)
